Composite z-score and z-score data for 5 compounds are collected here from PubChem BioAssay.

A short description of experiment [1]: binders of probe aFSTL3 on microarray, primary screen, stem cell growth factor project, biochemical, small-molecule microarray, fluorescence 635/667 (AID 1064).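 Further: measures binding of the biotinylated anti-FSTL3 antibody to printed compounds.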 The following applies: higher = more signal.
A short description of experiment [2]: binders from COS7 lysate, DM2A8 probe, primary screen, torsin A project, cell lysate, small-molecule microarray, fluorescence 635/667 (AID 1065). Particulars: higher = more signal, COS7 lysate expressing mutant human TOR1A.
Experiment [3] in a line: binders of probe aFGF2 on microarray, primary screen, stem cell growth factor project, biochemical, small-molecule microarray, fluorescence 635/667 (AID 1067).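 Further: measures binding of biotinylated aFGF2 protein to printed compounds on slides; z-score merges feature fluorescence and signal-to-noise across triplicate slides.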 The following applies: higher = more signal.
A short description of experiment [4]: binders of probe aFGF10 on microarray, primary screen, stem cell growth factor project, biochemical, small-molecule microarray, fluorescence 635/667 (AID 1071).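 Further: score merges 667 nm spot intensity and signal to noise from triplicate slides.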 Particulars: higher = more signal.
Experiment [5] deals with Neurogenic locus notch homolog protein 2 (Homo sapiens) (UniProt Q04721). Kind of experiment: Notch2 binders on small-molecule microarrays, primary screen, biochemical, small-molecule microarray, 635 nm fluorescence, stem cell growth factors (AID 1073). The following applies: Notch2 binding, higher = more signal.
For experiment [6], the target named is Pro-neuregulin-1, membrane-bound isoform (Homo sapiens) (UniProt Q02297). The experiment in a line: NRG1 binders on small-molecule microarrays, primary screen, psychiatric disease protein project, biochemical, small-molecule microarray, fluorescence 635/667 (AID 1075).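 Further: score combines 667 nm spot fluorescence with signal to noise.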 The following applies: NRG1 binding, 635 nm fluorescence, higher = more signal.
The test system of experiment [7] is Neuregulin-1 EGF-like domain. Kind of experiment: binders of neuregulin-1 EGF-like domain, primary screen, biochemical, small-molecule microarray, 635 nm fluorescence (AID 1081).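 Further: binding of the protein to compounds printed on small-molecule microarray slides.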 Particulars: small-molecule microarray binding, higher = more signal.
Experiment [8] can be described thus: FRG1 promoter luciferase signal modulators, primary screen, FRG1 inhibition for FSHD, cell-based, C2C12 myotubes, firefly/Renilla luciferase, luminescence (AID 1084). Particulars: higher = more signal, called active from +8 up or from −8 down.
A short description of experiment [9]: binders of probe aFST on microarray, primary screen, stem cell growth factor project, biochemical, small-molecule microarray, fluorescence 635/667 (AID 1086).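 Further: score merges 667 nm fluorescence with signal-to-noise of each printed compound spot.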 Particulars: higher = more signal.
The nature of experiment [10]: binders of probe aHhip on microarray, primary screen, stem cell growth factor project, biochemical, small-molecule microarray, fluorescence 635/667 (AID 1087).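 Further: score merges spot fluorescence at 667nm with spot signal to noise ratio.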 The following applies: higher = more signal.
The subject of experiment [11] is PRMT1 (protein arginine N-methyltransferase 1). The experiment in a line: PRMT1 binders on small-molecule microarrays, primary screen, biochemical, small-molecule microarray, 635 nm fluorescence (AID 1088).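 Further: binding of Prmt1 protein to compounds spotted on small-molecule microarray slides.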 Particulars: small-molecule microarray binding, higher = more signal.
The nature of experiment [12]: yeast growth modulation, basal conditions, primary screen, YJM789 clinical isolate, OD600, 24 h (AID 1089).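 Further: growth of clinical yeast isolate S. cerevisiae YJM 789 seeded 1000 cells per well; test concentration not given here.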 The following applies: S. cerevisiae YJM789 growth, higher = more signal, called active from +8 up or from −8 down.
Experiment [13] can be described thus: fission yeast growth modulation, primary screen, strain 972, OD600, 24 h, no modulator (AID 1090).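 Further: basal condition with compound alone and no growth modifier present; test concentration not given here.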 Particulars: S. pombe 972 growth, higher = more signal, called active from +8 up or from −8 down.
A short description of experiment [14]: S. cerevisiae growth modulation with rapamycin, primary screen, strain BY4716, OD600, 96 h (AID 1091). Further: test concentration not given here. The following applies: higher = more signal, called active from +8 up or from −8 down.
Experiment [15] addresses Torsin-1A-interacting protein 2 (Homo sapiens) (UniProt Q8NFQ8). The experiment in a line: LULL1 binders on small-molecule microarray, primary screen, cell lysate, human LULL1 lysate, 635/667 nm fluorescence (AID 1092).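 Further: probe is lysate of COS7 cells overexpressing human LULL1; score merges per-feature 667 nm fluorescence with signal-to-noise.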 The following applies: hLULL1 lysate binding, 635 nm fluorescence, higher = more signal.
Experiment [16] in a line: E. coli growth modulation, two-sided OD650, primary screen, E. coli filamentation project, strain DRC41, 24 h (AID 1093).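 Further: MC1000 strain lacking acrAB efflux and sulA so SOS filamentation is blocked; test concentration not given here.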 The following applies: OD650, 24 h, higher = more signal, called active from +8 up or from −8 down.
Experiment [17] in a line: small-molecule microarray binders of probe aLefty2, primary screen, biochemical, biotinylated probe, 635/667 nm fluorescence (AID 1094).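 Further: score merges spot fluorescence near 667 nm with spot signal-to-noise ratio.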 The following applies: higher = more signal.
Experiment [18] relates to Noggin (protein binding on small-molecule microarray). The experiment in a line: Noggin binders on small-molecule microarray, primary screen, biochemical, 635/667 nm fluorescence (AID 1095).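 Further: score merges 667 nm feature fluorescence with signal to noise over triplicate slides.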 The following applies: 635 nm fluorescence, higher = more signal.
Experiment [19] has as its target Neurogenic locus notch homolog protein 3 (Homo sapiens) (UniProt Q9UM47). The experiment in a line: NOTCH3 binders on small-molecule microarray, primary screen, biochemical, 635/667 nm fluorescence (AID 1096). The following applies: NOTCH3 binding, 635 nm fluorescence, higher = more signal.
The nature of experiment [20]: small-molecule microarray binders of probe aEGFR, primary screen, biochemical, biotinylated probe, 635/667 nm fluorescence (AID 1097).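 Further: probe is a biotinylated anti-EGFR antibody binding compounds printed on slides; score combines fluorescence near 667 nm and signal to noise of each spot.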 Particulars: higher = more signal.

Active and inactive are the calls of the source.

Chain of Pro-neuregulin-1, membrane-bound isoform (Homo sapiens) (Q02297 whole entry, looked up, the tested form may be a part, canonical isoform): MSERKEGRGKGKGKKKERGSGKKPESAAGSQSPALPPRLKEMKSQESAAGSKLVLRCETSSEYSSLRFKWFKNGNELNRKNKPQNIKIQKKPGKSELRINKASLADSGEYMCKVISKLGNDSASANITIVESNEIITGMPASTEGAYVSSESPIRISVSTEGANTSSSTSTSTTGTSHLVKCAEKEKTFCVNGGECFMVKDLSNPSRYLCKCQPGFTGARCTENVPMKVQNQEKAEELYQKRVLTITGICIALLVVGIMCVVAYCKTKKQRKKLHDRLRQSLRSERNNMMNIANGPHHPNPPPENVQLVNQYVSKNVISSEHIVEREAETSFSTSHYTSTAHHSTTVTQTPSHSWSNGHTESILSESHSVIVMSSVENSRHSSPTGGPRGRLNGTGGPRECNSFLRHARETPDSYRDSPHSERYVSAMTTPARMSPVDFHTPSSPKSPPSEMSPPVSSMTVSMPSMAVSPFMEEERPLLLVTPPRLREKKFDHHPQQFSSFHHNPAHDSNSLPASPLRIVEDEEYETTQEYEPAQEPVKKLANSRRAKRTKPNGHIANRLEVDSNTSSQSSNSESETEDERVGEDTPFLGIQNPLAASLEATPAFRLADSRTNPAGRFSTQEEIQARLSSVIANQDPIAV
Chain of Neurogenic locus notch homolog protein 3 (Homo sapiens) (Q9UM47 whole entry, looked up): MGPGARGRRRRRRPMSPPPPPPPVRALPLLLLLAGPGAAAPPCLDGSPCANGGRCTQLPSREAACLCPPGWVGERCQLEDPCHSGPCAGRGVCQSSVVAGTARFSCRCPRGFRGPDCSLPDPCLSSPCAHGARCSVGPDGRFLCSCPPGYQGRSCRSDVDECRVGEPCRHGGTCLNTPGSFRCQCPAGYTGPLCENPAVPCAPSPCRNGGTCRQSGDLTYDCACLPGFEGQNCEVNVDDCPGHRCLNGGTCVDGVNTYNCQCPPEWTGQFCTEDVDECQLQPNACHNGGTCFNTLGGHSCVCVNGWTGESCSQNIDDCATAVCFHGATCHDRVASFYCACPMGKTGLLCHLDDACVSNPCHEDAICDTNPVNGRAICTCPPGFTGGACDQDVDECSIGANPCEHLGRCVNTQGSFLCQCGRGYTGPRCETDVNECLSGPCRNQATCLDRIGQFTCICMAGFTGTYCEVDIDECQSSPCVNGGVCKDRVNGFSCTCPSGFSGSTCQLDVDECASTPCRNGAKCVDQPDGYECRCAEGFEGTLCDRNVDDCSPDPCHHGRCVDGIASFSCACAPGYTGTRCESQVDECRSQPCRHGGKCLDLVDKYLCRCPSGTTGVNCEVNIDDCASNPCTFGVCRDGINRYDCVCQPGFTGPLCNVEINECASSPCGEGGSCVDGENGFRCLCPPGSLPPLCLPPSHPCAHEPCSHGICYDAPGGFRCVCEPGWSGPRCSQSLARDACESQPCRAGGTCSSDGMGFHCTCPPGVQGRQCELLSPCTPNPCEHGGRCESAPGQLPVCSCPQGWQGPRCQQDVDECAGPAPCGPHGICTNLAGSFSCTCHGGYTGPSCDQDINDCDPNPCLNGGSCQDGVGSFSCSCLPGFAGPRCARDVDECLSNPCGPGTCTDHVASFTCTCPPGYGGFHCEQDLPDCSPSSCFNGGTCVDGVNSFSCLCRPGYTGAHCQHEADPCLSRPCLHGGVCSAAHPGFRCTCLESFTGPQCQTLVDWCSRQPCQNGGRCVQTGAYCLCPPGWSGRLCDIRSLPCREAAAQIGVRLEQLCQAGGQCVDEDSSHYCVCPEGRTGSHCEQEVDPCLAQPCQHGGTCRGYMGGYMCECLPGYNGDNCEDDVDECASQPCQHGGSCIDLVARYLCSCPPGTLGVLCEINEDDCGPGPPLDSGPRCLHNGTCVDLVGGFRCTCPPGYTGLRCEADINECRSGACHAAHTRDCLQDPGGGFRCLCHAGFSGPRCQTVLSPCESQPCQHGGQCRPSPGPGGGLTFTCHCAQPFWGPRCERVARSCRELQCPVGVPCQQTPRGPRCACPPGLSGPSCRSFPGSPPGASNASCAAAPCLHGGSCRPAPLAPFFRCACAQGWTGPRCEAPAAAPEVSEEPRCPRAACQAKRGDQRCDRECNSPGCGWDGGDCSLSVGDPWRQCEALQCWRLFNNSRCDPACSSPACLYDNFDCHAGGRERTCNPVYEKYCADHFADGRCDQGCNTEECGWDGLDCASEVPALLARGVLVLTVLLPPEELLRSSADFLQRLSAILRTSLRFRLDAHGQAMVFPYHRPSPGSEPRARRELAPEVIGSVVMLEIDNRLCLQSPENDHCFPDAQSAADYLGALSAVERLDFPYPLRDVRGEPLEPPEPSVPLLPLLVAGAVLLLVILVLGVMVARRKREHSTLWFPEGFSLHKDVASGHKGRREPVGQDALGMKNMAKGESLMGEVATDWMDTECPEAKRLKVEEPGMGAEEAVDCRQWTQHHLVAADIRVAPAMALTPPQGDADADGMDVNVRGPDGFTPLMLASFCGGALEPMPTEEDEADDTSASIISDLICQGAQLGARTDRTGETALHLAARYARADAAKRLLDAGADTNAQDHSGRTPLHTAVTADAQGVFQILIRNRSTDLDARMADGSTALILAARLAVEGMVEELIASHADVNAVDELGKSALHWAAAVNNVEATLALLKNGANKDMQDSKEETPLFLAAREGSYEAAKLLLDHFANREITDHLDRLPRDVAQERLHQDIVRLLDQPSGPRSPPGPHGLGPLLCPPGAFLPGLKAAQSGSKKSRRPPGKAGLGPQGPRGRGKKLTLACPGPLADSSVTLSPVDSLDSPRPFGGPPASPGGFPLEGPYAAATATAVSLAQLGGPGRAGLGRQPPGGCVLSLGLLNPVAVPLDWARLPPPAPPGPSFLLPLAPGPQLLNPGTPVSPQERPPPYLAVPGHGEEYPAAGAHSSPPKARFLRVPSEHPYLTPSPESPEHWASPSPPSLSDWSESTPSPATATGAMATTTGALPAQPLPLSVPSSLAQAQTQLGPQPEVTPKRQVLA
Chain of Torsin-1A-interacting protein 2 (Homo sapiens) (Q8NFQ8 whole entry, looked up): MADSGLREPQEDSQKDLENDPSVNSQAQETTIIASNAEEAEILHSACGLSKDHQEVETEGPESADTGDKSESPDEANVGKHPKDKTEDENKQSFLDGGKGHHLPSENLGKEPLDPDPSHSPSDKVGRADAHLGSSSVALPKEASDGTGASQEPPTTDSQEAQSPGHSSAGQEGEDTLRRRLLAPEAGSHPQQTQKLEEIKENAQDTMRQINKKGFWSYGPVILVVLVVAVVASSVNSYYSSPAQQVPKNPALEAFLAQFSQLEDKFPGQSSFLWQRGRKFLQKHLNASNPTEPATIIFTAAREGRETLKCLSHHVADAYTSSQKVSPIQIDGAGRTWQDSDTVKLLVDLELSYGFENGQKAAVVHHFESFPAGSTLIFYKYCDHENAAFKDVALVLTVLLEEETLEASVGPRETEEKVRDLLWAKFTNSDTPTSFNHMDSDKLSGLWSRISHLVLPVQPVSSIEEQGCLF

Turning to `COCCOC(=O)N1C(=O)[C@@]2(c3ccccc31)[C@H](C(=O)N1CCN(c3ncccn3)CC1)[C@H]1C(=O)O[C@H](c3ccccc3)[C@H](c3ccccc3)N1[C@@H]2c1ccccc1OCCO`, the composite z-score in experiment [1] is -0.287; in [2], 0.514; in experiment [3] it was 0.168; in experiment [4], 0.7; in experiment [5], 0.827; in experiment [6], 0.111. The composite z-score was 1.13 in [7]; 0.244 in experiment [9]; -0.0919 in experiment [10]; 1.49 in experiment [11]; 2.61 in [15]; -0.0366 in experiment [17]. In addition, the composite z-score in [18] is 1.18; in [19], 1.07; in experiment [20], -0.067. Further, the z-score is -1.12 (inactive) in experiment [8]; 1.13 (inactive) in experiment [12]; 0.185 (inactive) in experiment [13]; 7.39 (inactive) in [14]; 1.97 (inactive) in experiment [16].
As to `O=C1c2ccccc2[C@@]2(Cc3ccccc3N(Cc3ccccc3)C2=O)[C@H](c2ccc(CO)cc2)N1Cc1ccccc1Cl`, the composite z-score was 0.209 in [1]; -0.337 in experiment [2]; -0.0934 in experiment [3]; -0.127 in experiment [4]; -1.04 in [5]; -0.579 in [6]. Moreover, the composite z-score in experiment [7] was -1.13; in experiment [9] it was -0.164; in [10], -0.0541; in [11], 0.11; in experiment [15], -0.394; in experiment [17], -0.0812. Besides, the composite z-score in [18] was -0.109; in [19], -0.149; in experiment [20] it was -0.146. In addition, the z-score in experiment [8] was 1.13 (inactive); in [12], -0.251 (inactive); in experiment [13], -0.602 (inactive); in experiment [14] it was -2.35 (inactive); in experiment [16], -0.499 (inactive).
For `Cc1ccc(S[C@]2(C(=O)NCCCN(C)C)CC(=O)N(Cc3ccccc3C(F)(F)F)[C@@H]2c2ccc(CO)cc2I)cc1`, the composite z-score was -0.73 in experiment [1]; -0.0283 in [2]; -0.21 in [3]; -0.211 in [4]; -0.733 in [5]; 1.51 in experiment [6]. For the same compound, the composite z-score was 1.13 in experiment [7]; 0.216 in experiment [9]; -0.54 in experiment [10]; 0.349 in experiment [11]; 3.18 in [15]; -0.323 in experiment [17]. For the same compound, the composite z-score in experiment [18] was -0.496; in experiment [19], -0.174; in experiment [20], -0.378. The z-score was 0.241 (inactive) in experiment [8]; -1.34 (inactive) in [12]; -3.27 (inactive) in experiment [13]; 0.0267 (inactive) in experiment [14]; -0.328 (inactive) in experiment [16].
On to `CCOc1cc(C(O)C2C=CC3C(=O)N(c4ccccc4)C(=O)C3N2Nc2ccccc2F)ccc1O` (stereo not given), for which the composite z-score in experiment [1] came to 2.51; in experiment [2] it was 0.112; in [3] it was 0.252; in experiment [4] it was 0.334; in experiment [5], 0.935; in experiment [6], 2.06. Moreover, the composite z-score in experiment [7] amounted to 1.37; in [9] it was 1.51; in [10], 0.02; in [11], 0.196; in [15], 3.01; in experiment [17] it was 0.615. Moreover, the composite z-score was -0.596 in experiment [18], 0.0983 in experiment [19] and 0.561 in experiment [20]. Moreover, the z-score in experiment [8] was 0.118 (inactive); in experiment [12], 1.54 (inactive); in experiment [13] it was -0.428 (inactive); in experiment [14] it was 1.81 (inactive); in [16], -0.199 (inactive).
Take `C=C(CCCC)/C(=C/C[C@H](OC(=O)c1ccncc1)c1cccc(OCCO)c1)c1cnc2ccccc2c1`: the composite z-score was -0.279 in experiment [1]; 0.824 in experiment [2]; 0.0437 in experiment [3]; 0.595 in experiment [4]; 0.974 in experiment [5]; 1.56 in [6]. Further, the composite z-score is 1.04 in experiment [7]; 0.346 in experiment [9]; -0.0491 in experiment [10]; 1.53 in experiment [11]; 2.52 in experiment [15]; -0.121 in [17]. For the same compound, the composite z-score in experiment [18] is 0.869; in [19], 1.13; in [20], -0.065. The z-score in experiment [8] is 0.996 (inactive); in [12], -0.664 (inactive); in [13] it was -0.968 (inactive); in [14], 8.23 (active); in experiment [16] it was -0.268 (inactive).
